This passage reports binding signal results from PMC8136818, “Evolving origin-of-transfer sequences on staphylococcal conjugative and mobilizable plasmids—who’s mimicking whom?”.

Holding throughout (details): protein: recombinant; tags: His6-TEV, cleaved; chain copies: 4
The target in one assay is T1, SmpOUNa (plasmid pC02).
T1 chain: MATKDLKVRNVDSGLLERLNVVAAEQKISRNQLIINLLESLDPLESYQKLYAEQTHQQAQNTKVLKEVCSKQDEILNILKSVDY
Description: SPR (ReDCaT); 300 mM NaCl; 10 mM HEPES, 3 mM EDTA, 0.05% Tween 20, NaCl 150 mM (SmpO49 screens), 300 mM (SmpO45, SmpO408, SmpOUNa screens) or 250 mM (Table S4); pH and temperature not stated; protein 1 uM; high values mean tight binding. Summed up: (§1)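 Tag-cleaved protein, expressed in E. coli BL21(DE3)pLysS and purified by nickel-affinity and size-exclusion chromatography, was screened on a Biacore T200 SA chip by reusable DNA capture. OriT oligonucleotides were captured at 1 μM on Fc2, with a control linker on Fc1. Protein at 1 μM was injected at 30 μl/min (60 s contact, 60 s dissociation) in 10 mM HEPES, 300 mM NaCl, 3 mM EDTA, 0.05% Tween 20. DNA binding is reported as %Rmax.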

Assay [1] concerns the target T2, SmpO408 (Staphylococcus aureus M0408).
T2 chain: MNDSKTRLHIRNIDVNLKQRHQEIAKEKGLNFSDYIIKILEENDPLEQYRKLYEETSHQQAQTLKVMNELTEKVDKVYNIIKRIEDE
The description is as above. Summed up:
as §1

A further assay concerns the target T3, SmpOSep (Staphylococcus epidermidis VCU120).
T3 chain: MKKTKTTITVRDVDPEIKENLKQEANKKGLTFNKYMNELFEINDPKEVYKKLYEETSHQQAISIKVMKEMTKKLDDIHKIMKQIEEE
The assay can be described thus: SPR (ReDCaT); 250 mM NaCl; 10 mM HEPES, 3 mM EDTA, 0.05% Tween 20, NaCl 150 mM (SmpO49 screens), 300 mM (SmpO45, SmpO408, SmpOUNa screens) or 250 mM (Table S4); pH and temperature not stated; protein 1 uM; high values mean tight binding.

The target of assay [2] is T2, SmpO408. The description is as above.

B1: OTUNA.4 (dsDNA)
DNA 1: TTAATTTTTGTGACCCCCATAAGATAAATG
DNA 2: CATTTATCTTATGGGGGTCACAAAAATTAA
B1: in the assay with SmpOUNa, the binding signal worked out at 58.4 ± 1.36 %Rmax.

B2: ossA408 G6C (dsDNA)
DNA 1: TTATACGCGCCTAATA
DNA 2: TATTAGGCGCGTATAA
In the case of B2, the binding signal with SmpO408 [1] was 35.5 ± 2.44 %Rmax.

B3: OTUNa For/Rev_12 (dsDNA)
DNA 1: AAGATAAATGTTTAAAACCCTTGAAATATC
DNA 2: GATATTTCAAGGGTTTTAAACATTTATCTT
Regarding B3, the binding signal in the assay with SmpOUNa turned out to be 1.56 ± 0.168 %Rmax.

B4: OT408 For/Rev_7 (dsDNA)
DNA 1: GTACAGACACAATATATAGGGGTACATTTT
DNA 2: AAAATGTACCCCTATATATTGTGTCTGTAC
With B4, the binding signal in the assay with SmpO408 [1] was found to be 7.42 %Rmax.

B5: ossA408 C11G (dsDNA)
DNA 1: TTATAGGCGCGTAATA
DNA 2: TATTACGCGCCTATAA
Regarding B5, the binding signal in the assay with SmpO408 [1] was 34.5 ± 1.85 %Rmax.

B6: OTUNa For/Rev_11 (dsDNA)
DNA 1: TGACCCCCATAAGATAAATGTTTAAAACCC
DNA 2: GGGTTTTAAACATTTATCTTATGGGGGTCA
For the molecule B6, the binding signal with SmpOUNa came to 18.2 ± 1.39 %Rmax.

B7: OT408 For/Rev_12 (dsDNA)
DNA 1: GGCGCCTAATAAAAACCTCTGTATCCCTTG
DNA 2: CAAGGGATACAGAGGTTTTTATTAGGCGCC
Take B7: in the assay with SmpO408 [1], the binding signal is 25.9 %Rmax.

B8: ossA408-9 (dsDNA)
DNA 1: TTATAGGCCCCTAATA
DNA 2: TATTAGGGGCCTATAA
Consider B8, for which the binding signal with SmpO408 [1] was determined as 6.86 ± 1.04 %Rmax.

B9: ossA408-7 (dsDNA)
DNA 1: TTATAGCCGCCTAATA
DNA 2: TATTAGGCGGCTATAA
On to B9, for which the binding signal with SmpO408 [1] came to 49.8 ± 2.35 %Rmax.

B10: OT408 For/Rev_10 (dsDNA)
DNA 1: GGGTACAAAACGGTTTTATAGGCGCCTAAT
DNA 2: ATTAGGCGCCTATAAAACCGTTTTGTACCC
B10: in the assay with SmpO408 [1], the binding signal came out at 71.2 %Rmax.

B11: ossB49 (dsDNA)
DNA 1: CCGATGATAGCAAATT
DNA 2: AATTTGCTATCATCGG
Turning to B11, the binding signal in the assay with SmpOSep worked out at 0.6 %Rmax.

B12: ossA408-4 (dsDNA)
DNA 1: TTAAAGGCGCCTAATA
DNA 2: TATTAGGCGCCTTTAA
As for B12, in the assay with SmpO408 [1], the binding signal was determined as 69 ± 1.82 %Rmax.

B13: ossA408-3 (dsDNA)
DNA 1: TTTTAGGCGCCTAATA
DNA 2: TATTAGGCGCCTAAAA
Consider B13, for which the binding signal with SmpO408 [1] worked out at 64.4 ± 1.7 %Rmax.

B14: OT408 For/Rev_15 (dsDNA)
DNA 1: AAATGTCTGGCTTCGCCAGACCCACCTTTT
DNA 2: AAAAGGTGGGTCTGGCGAAGCCAGACATTT
On to B14, for which, in the assay with SmpO408 [1], the binding signal was determined as 14.3 %Rmax.

B15: OT408 For/Rev_18 (dsDNA)
DNA 1: TAATAGGTGGCAAATTTCCCTTATGCTCTT
DNA 2: AAGAGCATAAGGGAAATTTGCCACCTATTA
For B15, the binding signal in the assay with SmpO408 [1] was found to be 60.1 %Rmax.

B16: ossA408-8 (dsDNA)
DNA 1: TTATAGGGGCCTAATA
DNA 2: TATTAGGCCCCTATAA
With B16, the binding signal in the assay with SmpO408 [1] amounted to 7.62 ± 1.09 %Rmax.

B17: ossA408-12 (dsDNA)
DNA 1: TTATAGGCGCCAAATA
DNA 2: TATTTGGCGCCTATAA
For the molecule B17, the binding signal in the assay with SmpO408 [1] came to 68.3 ± 1.07 %Rmax.

B18: OTUNa For/Rev_9 (dsDNA)
DNA 1: GTGTGACAATTTAATTTTTGTGACCCCCAT
DNA 2: ATGGGGGTCACAAAAATTAAATTGTCACAC
B18: the binding signal in the assay with SmpOUNa turned out to be 53.342 ± 0.0463 %Rmax.

B19: ossASep (dsDNA)
DNA 1: TTTGCATACATTTAAA
DNA 2: TTAAATGTATGCAAA
On to B19, for which, in the assay with SmpOSep, the binding signal amounted to 18.8 %Rmax.

B20: OTUNa For/Rev_16 (dsDNA)
DNA 1: AGATTACCCATTATAAAATGGGTACATATT
DNA 2: AATATGTACCCATTTTATAATGGGTAATCT
With B20, the binding signal in the assay with SmpOUNa is 12.5 ± 0.926 %Rmax.

B21: ossBSep (dsDNA)
DNA 1: TAAATGTATGCATATT
DNA 2: AATATGCATACATTTA
As to B21, in the assay with SmpOSep, the binding signal was 16.5 %Rmax.

B22: ossA408-1 (dsDNA)
DNA 1: ATATAGGCGCCTAATA
DNA 2: TATTAGGCGCCTATAT
In the case of B22, the binding signal with SmpO408 [1] was determined as 67.4 ± 2.06 %Rmax.

B23: OTUNa For/Rev_18 (dsDNA)
DNA 1: GGGTACATATTTCCCTTATGCTCTTACAAA
DNA 2: TTTGTAAGAGCATAAGGGAAATATGTACCC
With B23, in the assay with SmpOUNa, the binding signal stood at 26.2 ± 1.85 %Rmax.

B24: ossA408 (dsDNA)
DNA 1: TTATAGGCGCCTAATA
DNA 2: TATTAGGCGCCTATAA
In the case of B24, the binding signal was 52.8 %Rmax with SmpO408 [2] and 63.9 ± 1.02 %Rmax with SmpO408 [1].

B25: ossA408-15 (dsDNA)
DNA 1: TTATAGGCGCCTAAAA
DNA 2: TTTTAGGCGCCTATAA
As to B25, the binding signal in the assay with SmpO408 [1] is 63 ± 1.28 %Rmax.

B26: ossA408-14 (dsDNA)
DNA 1: TTATAGGCGCCTATTA
DNA 2: TAATAGGCGCCTATAA
Turning to B26, the binding signal with SmpO408 [1] worked out at 63 ± 0.997 %Rmax.

B27: OT408 For/Rev_13 (dsDNA)
DNA 1: AAAAACCTCTGTATCCCTTGAAATGTCTGG
DNA 2: CCAGACATTTCAAGGGATACAGAGGTTTTT
As for B27, the binding signal in the assay with SmpO408 [1] came to 4.19 %Rmax.

B28: ossA408-13 (dsDNA)
DNA 1: TTATAGGCGCCTTATA
DNA 2: TATAAGGCGCCTATAA
With B28, the binding signal with SmpO408 [1] was found to be 63.9 ± 1.66 %Rmax.

B29: ossA408-16 (dsDNA)
DNA 1: TTATAGGCGCCTAATT
DNA 2: AATTAGGCGCCTATAA
On to B29, for which the binding signal with SmpO408 [1] is 65.1 ± 0.98 %Rmax.

B30: OTUNa For/Rev_7 (dsDNA)
DNA 1: CAATATATTGTGTCACAAAAGTGTGACAAT
DNA 2: ATTGTCACACTTTTGTGACACAATATATTG
As to B30, in the assay with SmpOUNa, the binding signal worked out at 3.471 ± 0.00557 %Rmax.

B31: ossA408-10 (dsDNA)
DNA 1: TTATAGGCGGCTAATA
DNA 2: TATTAGCCGCCTATAA
As to B31, the binding signal with SmpO408 [1] came out at 48.1 ± 2.02 %Rmax.

B32: OT408 For/Rev_9 (dsDNA)
DNA 1: GGTACATTTTGGGTACAAAACGGTTTTATA
DNA 2: TATAAAACCGTTTTGTACCCAAAATGTACC
B32: in the assay with SmpO408 [1], the binding signal came out at 4.6 %Rmax.

B33: ossA408-5 (dsDNA)
DNA 1: TTATTGGCGCCTAATA
DNA 2: TATTAGGCGCCAATAA
Take B33: in the assay with SmpO408 [1], the binding signal came to 67.9 ± 1.54 %Rmax.

B34: OT408 For/Rev_8 (dsDNA)
DNA 1: AATATATAGGGGTACATTTTGGGTACAAAA
DNA 2: TTTTGTACCCAAAATGTACCCCTATATATT
For the molecule B34, the binding signal with SmpO408 [1] turned out to be 5.29 %Rmax.

B35: OTUNa For/Rev_8 (dsDNA)
DNA 1: TGTCACAAAAGTGTGACAATTTAATTTTTG
DNA 2: CAAAAATTAAATTGTCACACTTTTGTGACA
With B35, the binding signal with SmpOUNa was determined as 17 ± 0.439 %Rmax.

B36: OT408 For/Rev_17 (dsDNA)
DNA 1: CCCACCTTTTTAATAGGTGGCAAATTTCCC
DNA 2: GGGAAATTTGCCACCTATTAAAAAGGTGGG
With B36, the binding signal with SmpO408 [1] turned out to be 64.6 %Rmax.

B37: OTUNa For/Rev_17 (dsDNA)
DNA 1: TTATAAAATGGGTACATATTTCCCTTATGC
DNA 2: GCATAAGGGAAATATGTACCCATTTTATAA
As for B37, the binding signal with SmpOUNa was 9.96 ± 0.667 %Rmax.

B38: OT408.5 (dsDNA)
DNA 1: CGGTTTTATAGGCGCCTAATAAAAACCTCT
DNA 2: AGAGGTTTTTATTAGGCGCCTATAAAACCG
For B38, in the assay with SmpO408 [1], the binding signal came to 109 %Rmax.

B39: OT408 For/Rev_14 (dsDNA)
DNA 1: GTATCCCTTGAAATGTCTGGCTTCGCCAGA
DNA 2: TCTGGCGAAGCCAGACATTTCAAGGGATAC
Consider B39, for which, in the assay with SmpO408 [1], the binding signal amounted to 8.57 %Rmax.

B40: ossA408-2 (dsDNA)
DNA 1: TAATAGGCGCCTAATA
DNA 2: TATTAGGCGCCTATTA
Turning to B40, the binding signal with SmpO408 [1] came to 65.7 ± 2.04 %Rmax.
